Bioassay records deposited in PubChem BioAssay by National Center for Advancing Translational Sciences (NCATS).
DT40 TDP1 CPT – growth inhibition of DT40 Tdp1-/-;hTDP1 cells with camptothecin (screen for TDP1 inhibitors) | Potency, µM (doses to about 46.2 µM), for the others: at the top dose activity change, negative = growth inhibition, actives largely listed as inhibitors | actives 12% (n = 420,000) | AID 686979 | chicken DT40 Tdp1-/-;hTDP1 cells + 20 nM CPT, ATP luminescence, 48 h; also: potency is read from the fitted curve at half-maximal effect; nearly all actives have a fitted effect of over 55% in size
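Chicken DT40 Tdp1-/- cells complemented with human TDP1, 400 cells/well, exposed to compounds plus 20 nM camptothecin for at least 48 h at 37 C; viability read as ATP content by CellTiter-Glo luminescence.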
ELG1 repair inh – blocks ELG1-dependent DNA repair in HEK293T cells | HEK293T ELG1-luciferase reporter, luminescence, 16 h; DNA damage induced by 5-fluorouridine | Potency, µM (doses to about 46.1 µM), for inactives: at the highest dose activity change, negative = inhibition, most hits filed as inhibitors | actives 2.3% (n = 330,000) | AID 504467; also: potency is read from the fitted curve at half-maximal effect; nearly all actives have a fitted effect of over 55% in size
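Cells (2,000 per well) received 5-fluorouridine plus test compound or DMSO and were incubated 16 hr at 37 °C, 5% CO2. Luciferase activity was read by luminescence 30 min after ONE-Glo addition; signal suppression marked inhibition of damage-induced ELG1 function.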
DT40 TDP1 no CPT – qHTS for Inhibitors of human tyrosyl-DNA phosphodiesterase 1 (TDP1): qHTS in cells in absence of CPT | DT40 Tdp1-/- hTDP1 cells, no CPT, ATP luminescence, 48 h | Potency, µM (doses to about 46.2 µM), for inactives: top-dose activity change, negative = growth inhibition, actives largely listed as inhibitors | actives 15% (n = 420,000) | AID 686978, 2013; also: potency is read from the fitted curve at half-maximal effect; nearly all actives have a fitted effect of over 55% in size
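Stably hTDP1-transfected Tdp1-null chicken DT40 cells were treated with library compounds minus camptothecin and grown for at least 48 hr at 37 °C, after which cellular ATP was quantified by luminescence.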
RORg inh – inhibitors of mouse ROR gamma transcriptional activity; P51450; Drosophila S2 Gal4-RORgamma UAS-luciferase reporter, 20 h; Potency, µM (titrated, usually from 53.6 µM), for the others: at the top dose activity change, negative = inhibition, actives largely listed as inhibitors; AID 2551; actives 5.4% (n = 310,000); also: potency is read from the fitted curve at half-maximal effect; nearly all actives have a fitted effect of over 60% in size
Target sequence (P51450 whole entry, looked up, the tested form may be a part): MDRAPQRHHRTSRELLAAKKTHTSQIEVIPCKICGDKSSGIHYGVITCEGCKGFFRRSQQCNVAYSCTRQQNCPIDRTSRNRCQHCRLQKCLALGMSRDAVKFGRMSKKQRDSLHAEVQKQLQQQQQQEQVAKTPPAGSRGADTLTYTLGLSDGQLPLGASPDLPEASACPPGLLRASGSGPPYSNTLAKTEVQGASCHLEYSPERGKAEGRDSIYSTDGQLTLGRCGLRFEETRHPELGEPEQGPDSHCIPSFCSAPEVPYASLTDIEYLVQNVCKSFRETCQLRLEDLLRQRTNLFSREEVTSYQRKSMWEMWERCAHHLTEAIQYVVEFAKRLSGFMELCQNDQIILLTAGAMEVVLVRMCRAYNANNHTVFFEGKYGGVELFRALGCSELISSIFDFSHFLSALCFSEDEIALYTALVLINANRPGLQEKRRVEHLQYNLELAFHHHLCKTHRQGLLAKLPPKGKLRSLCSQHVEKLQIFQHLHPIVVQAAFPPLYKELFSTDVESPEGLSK
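Read-out: Photinus luciferase luminescence; inhibitors lower reporter signal. Insect Schneider cells with Gal4-ROR gamma fusion under metallothionein promoter, UAS reporter; 700 uM final copper sulfate induction, 20 hr, ambient temperature.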
IL1B secr inh – blocks inflammasome-driven IL-1 beta release. activity change, % at 57.5 µM. THP-1 LPS/ATP IL-1B secretion, AlphaLISA, 16 h; hits give low values. actives 4.7% (n = 360,000). AID 743279; in the data active = activity change below about -50%; inconclusive = mostly about -30% to -49%
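THP-1 cells pretreated 1 hr with compounds (up to 57.5 uM final), then stimulated with LPS (250 ng/mL final) plus ATP (1.25 mM final); secreted IL-1B measured by AlphaLISA after 16 hr, decreased signal indicating inhibition.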
VP16 counter – counter-screen for ROR gamma inhibitors: Gal4-VP16 reporter; AID 2546; Potency, µM (doses to about 53.6 µM), for inactives: top-dose activity, negative = inhibition, most hits filed as inhibitors; actives 3.5% (n = 310,000); Drosophila S2 Gal4-VP16 UAS-luciferase, luminescence, 20 h;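 also: Gal4-VP16 expression switched on by copper sulfate through the metallothionein promoter; potency is read from the fitted curve at half-maximal effect; nearly all actives have a fitted effect of over 50% in size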
Starred values were filed as active, the others as inactive; u = inconclusive; x = no result shown; [ ] = remark or other dose. Rows were chosen to be rich in hits. Some 21% of all compounds tested hit in one or more screens of this group. Unless noted, calls follow the shape of the dose curve; as a rule, active = well fitted curve in the direction sought with a large enough effect; inconclusive = small, poorly fitted or top-dose-only effect, or another doubt; inactive = no such curve, though single readings can be large; an effect the other way counts as inactive or inconclusive. % is scaled to controls: 0 for no effect and ±100 for the full control effect.

SMILES	DT40 TDP1 CPT	ELG1 repair inh	DT40 TDP1 no CPT	RORg inh	IL1B secr inh	VP16 counter
C=Cc1c(C)c2cc3nc(cc4[nH]c(cc5nc(cc1[nH]2)C(C)=C5CCC(=O)OC)c(CCC(=O)O)c4C)[C@@]1(C)C3=CC=C(C(=O)OC)[C@H]1C(=O)OC	-2%	x	1%	x	x	x
Cc1ccc(N(Cc2cccs2)C(=O)C(C)Oc2ccc(Cl)c(C)c2)cc1 (configuration not stated)	12µM*	x	9.2µM*	x	x	x
CC(=O)O[C@@H]1[C@H](OC(=O)CC(C)C)c2c(ccc3ccc(=O)oc23)OC1(C)C	26µM*	4%	u	-20%	-2	-10%
Cc1ccc(C(=O)ONc2ccc(N=O)cc2)cc1	-8%	14%	4%	25µM*	-10	13µM*
COCCN(CCOC)S(=O)(=O)c1ccc(C(=O)Nc2nnc(CSC)o2)cc1	-6%	9%	21%	5µM*	-5	13µM*
Cc1cc(C)cc(NC(=O)C2CCN(S(=O)(=O)c3c(C)noc3/C=C/c3ccco3)CC2)c1	23µM*	x	15µM*	x	x	x
O=C(/C=C/c1ccc(F)cc1)N1CCN(S(=O)(=O)/C=C/c2ccccc2)CC1	3%	10%	-7%	-19%	24	-11%
COc1cc2oc(-c3ccccc3)cc(=O)c2cc1O	3%	x	0%	25%	x	0%
Cc1nn(Cc2ccccc2Cl)c2sc(C(=O)NC(C)(C)C)cc12	-1%	3%	u	-10%	5	5%
COc1ccc(CN2C(=NC(=O)C3CC3)SC3CS(=O)(=O)CC32)cc1 (configuration not stated)	-13%	-1%	33%	-1%	10	3%
O=C1CCN(Cc2ccccc2)CCN1[C@H](CSc1ccccc1)Cc1ccccc1	23µM*	-4%	20µM*	35%	-23	2%
COCCn1c(=NC(=O)c2cc(-c3cccs3)nc3ccccc23)sc2cc(S(N)(=O)=O)ccc21	u	6.5µM*	u	u	u	-22%
CC(C)N1CC(C(=O)Nc2ccc(Cl)cc2Cl)CC1=O (configuration not stated)	-19%	x	9%	x	-11	x
C/C(=N/NC(=O)c1nnn(-c2nonc2N)c1COc1ccccc1)c1ccccc1Cl	u	-9%	-5%	22µM*	-17	u
CCC1(c2ccccc2)NC(=O)N(CC(=O)Nc2cc(S(=O)(=O)N3CCCCC3)ccc2OC(C)C)C1=O (configuration not stated)	23µM*	-16%	u	x	u	x
COc1ccccc1NC(=O)CCC(=O)c1ccc(-c2ccccc2)cc1	u	-1%	23µM*	5%[10 µM]	61	-13%
O=c1nc(-c2ccccc2)c2cc(Br)ccc2[nH]1	0.33µM*	-1%	0.23µM*	-5%	-24	-14%
O=C1N[C@@H](Cc2ccccc2)COC(=O)[C@H](Cc2ccc(F)cc2)C/C=C\C[C@@H]1CC(=O)N(CCO)Cc1ccccc1	u	21µM*	u	x	u	x
COc1cc(C2c3c(-c4cc(C)cc(C)c4O)n[nH]c3C(=O)N2CCCO)cc(OC)c1OC (configuration not stated)	-7%	3%	-26%	-14%	u	-4%
COc1ccccc1CNC(=O)c1cc(C(C)C)nc2ccccc12	u	u	u	28%	9	-13%
CCc1nnc2c(Nc3ccc(Br)c(C)c3)nc3ccccc3n12	-15%	x	-6%	x	x	x
O=c1c2c([nH]c3ccccc13)CCCCC2	-28%	u	u	u	45	18µM*
Cc1nn(CCCC(=O)Nc2c(F)cc(F)cc2Br)c(C)c1[N+](=O)[O-]	2%	u	-8%	24%	7	16%
COc1ccccc1-c1cc(NC(C)=O)c2ncc(-c3ccccc3)n2c1	21µM*	x	9.2µM*	x	-28	x
CCOC(=O)c1c(C)nc2ccccc2c1-c1ccccc1	u	-4%	18µM*	3%[10 µM]	-1	u
SMILES	DT40 TDP1 CPT	ELG1 repair inh	DT40 TDP1 no CPT	RORg inh	IL1B secr inh	VP16 counter
CCOc1cc(/C=C2\CCCC(C(=O)C(F)(F)F)=C2O)ccc1O	23µM*	-20%	23µM*	u	u	-21%
COC(=O)c1cc(-c2ccc(S(=O)(=O)N3CCCC3)cc2)c(C(F)(F)F)s1	10%	-3%	u	u	3	1%
O=C(Cn1c(C(=O)N2CCN(C3CCCC3)CC2)cc2sccc21)c1ccccc1	18µM*	10%	u	-3%	-14	2%
CCOC(=O)C1CCN(c2nc3ccccc3nc2C(C#N)C(=O)OC(C)C)CC1 (configuration not stated)	16µM*	3%	12µM*	10%	-17	1%
CC(C)(C)OC(=O)N1CCC[C@H]1c1nnc(SCc2ccc(Cl)cc2)o1	u	-30%	21µM*	23%	u	-1%
CCCCC1=CC2=CC(=O)C(C)(OC(=O)CC)C(=O)C2=CN1Cc1ccc(OC)cc1 (configuration not stated)	26µM*	-13%	13µM*	19%	40	-12%
Cc1c(CCC(=O)NCCCn2ccnc2)c(=O)oc2c(C)c3oc4c(c3cc12)CCCC4	u	16%	u	-28%	u	u
Cc1ccc(Cl)cc1NC1=C/C(=N\S(=O)(=O)c2cccs2)c2ccccc2C1=O	5.2µM*	5.2µM*	2.9µM*	-92%	-99*	5µM*
Cc1ccc(CC#N)c(-c2c(CC#N)ccc(C)c2C)c1C	u	x	23µM*	x	21	x
O=C(CCN1C(=O)/C(=C\c2cccc(Br)c2)SC1=S)NCCCN1CCOCC1	u	0%	u	-21%	-20	-1%
COc1ccc(CCNC(=O)c2ccc3c(Cl)c4c(nc3c2)CCCC4)cc1OC	15µM*	x	4.1µM*	x	x	x
COc1ccc(OC)c(CCNC(=O)CCC(=O)N2CCOc3ccc(C)cc32)c1	23µM*	-15%	u	-1%	-23	7%
CN(C)CCCNC(=O)C(=O)NCC(c1cccs1)S(=O)(=O)c1ccc(F)cc1 (configuration not stated)	u	13%	-3%	x	-2	x
O=C1NC[C@H](CCCCN2C[C@H](Cc3ccc(O)cc3)N(CCc3ccc(O)cc3)C(=O)C2=O)N(CC2CCCCC2)C1=O	6%	x	-8%	x	4	x
CN(C)c1ccc(S(=O)(=O)NCC(=O)N2CCN(c3ccccc3)CC2)cc1[N+](=O)[O-]	-3%	17%	-3%	x	8	x
CC(=O)CCc1c(C)nc2ccc(C)cc2c1Cl	-8%	7%	5.2µM*	3%	u	-2%
CCOc1ccc(-c2[nH]ncc2Oc2ccccc2OC)c(O)c1	-24%	-5%	u	16µM*	-20	u
